Shown are actives, neighbours in structure and some others; about 3% of the full set was active somewhere.
TROY signal inh: inhibitors of TROY-driven NF-kB signaling, primary screen, Q293 LMP1-TROYcd cells, NF-kB luciferase, uHTS. Q293 LMP1-TROYcd NF-kB luciferase reporter, 4 h. inhibition, % at 10 µM. 360,000 tested, 0.98% active;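 active = compounds whose plate-normalised and pattern-corrected inhibition of the luciferase reporter signal at the single screening dose is 50% or more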
TWEAK Fn14 block: inhibitors of TWEAK-Fn14 signaling, primary screen, luciferase reporter cells, uHTS; 360,000 tested, 2% active; TWEAK-stimulated Fn14 reporter cells, luciferase luminescence, 8 h; inhibition, % at 10 µM; in the data active = inhibition above about 50%
MITF TRPM1 inh: inhibitors of MITF-dependent TRPM1 promoter reporter, primary screen, cell-based, SK-MEL-5, single point, luciferase | 330,000 tested, 0.83% active | inhibition, % at 12.5 µM | AID 488899, 2010 | SK-MEL-5 TRPM1 promoter luciferase, 24 h;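 active = mean inhibition across replicates of 60% or more, whatever share of single replicates reaches that level; inconclusive = some that reach 60%, reason not given; inactive = mean inhibition across replicates below 60%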
EBV LMP1 NFkB: EBV LMP1-driven NF-kappaB luciferase reporter inhibitors, primary screen, cell-based, luminescence, single point. LMP1-induced NF-kappaB luciferase reporter cells. inhibition, % at 12.5 µM. 350,000 tested, 0.69% active; in the data active = inhibition above about 41%; inconclusive = no clear call, values can overlap the other calls;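 note: 0% = neutral control wells and 100% = reference inhibitor control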
LGR2 antag: inhibitors of bursicon-induced LGR2 CRE-luciferase signal, primary screen, cell-based, HEK293, CRE-luciferase reporter, bursicon stimulation; Drosophila bursicon receptor LGR2 (rickets); bursicon-stimulated, 4 h; inhibition, % at 9.99 µM; 380,000 tested, 0.35% active; AID 720647, 2013;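 active = drop in luminescence signal, shown as inhibition above about 50% in the replicate tests, limit read from the data, passing the limit was not always enough; inconclusive = probably only some replicates passing the limit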;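 note: agonist challenge used bursicon conditioned medium at about half maximal strength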
MITF act: activators of MITF-driven TRPM1 promoter reporter, primary screen, cell-based, SK-MEL-5, luciferase, single point | AID 588334, 2011 | SK-MEL-5 TRPM1-promoter luciferase, 24 h; % of positive control, neutral wells = 0 | activation, % at 12.5 µM | 300,000 tested, 0.75% active;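 active = mean activation of at least 80% with every replicate also reaching 80%; inconclusive = mean reaches 80% but some replicate falls short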;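 note: 0% = neutral control wells and 100% = parthenolide positive control wells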
* = called active by the depositor.

Results for C[C@H](CO)N1C[C@H](C)[C@H](CN(C)S(=O)(=O)c2ccc(F)cc2)OCc2cnnn2CCCC1=O ?
TROY signal inh: 6.5; TWEAK Fn14 block: 101.7*; EBV LMP1 NFkB: 2.4; LGR2 antag: -10.3

What do the screens show for `Nc1ncnc2oc(-c3ccco3)c(-c3ccco3)c12`?
TROY signal inh: -6.0; TWEAK Fn14 block: 76.5*; MITF TRPM1 inh: 9.6; EBV LMP1 NFkB: 2.1; MITF act: -16.1

How did COc1ccc(Cn2nnc(C(=O)Nc3ccc4c(c3)OCCO4)c2N)cc1Br do in these assays?
TROY signal inh: -20.3; TWEAK Fn14 block: 17.2; MITF TRPM1 inh: -16.8; EBV LMP1 NFkB: -20.0; LGR2 antag: -19.4; MITF act: 17.8

How did CO[C@H]1CN(C)C(=O)c2ccc(NC(C)=O)cc2OC[C@H](C)N(C(=O)C2CCC2)C[C@H]1C do in these assays?
LGR2 antag: 4.3

How did Cc1cccc(CS(=O)(=O)c2ncc(Cl)c(C(=O)Nc3nnc(C(C)C)s3)n2)c1 do in these assays?
TROY signal inh: 55.0*; TWEAK Fn14 block: 100.8*; MITF TRPM1 inh: 76.5*; EBV LMP1 NFkB: 56.3*; MITF act: -77.3

Results for COc1ccc(NC(=O)N(C)C[C@@H]2Oc3ccc(NC(=O)C4CCCCC4)cc3C(=O)N([C@H](C)CO)C[C@@H]2C)cc1 ?
LGR2 antag: 8.9

Results for COc1cc(/C=N/NS(=O)(=O)c2ccc3ccccc3c2)ccc1OCc1ccc(C(=O)O)cc1 ?
TROY signal inh: -35.4; TWEAK Fn14 block: -37.7; MITF TRPM1 inh: 64.3*; EBV LMP1 NFkB: 67.3*; LGR2 antag: 82.1*; MITF act: -60.9

How did CC(=O)N1CCOc2ccc(S(=O)(=O)NCc3ccc(Cl)cc3)cc21 do in these assays?
TROY signal inh: -7.3; TWEAK Fn14 block: 1.8; MITF TRPM1 inh: -0.6; EBV LMP1 NFkB: -5.0; LGR2 antag: 6.7; MITF act: 0.9

Results for Cc1noc(C)c1NC(=O)N(C)C[C@H]1OCCCC[C@@H](C)Oc2ccc(N(C)C)cc2C(=O)N([C@@H](C)CO)C[C@H]1C ?
LGR2 antag: 4.0

How did Cc1cc(/C=C2\SC(=S)N(C)C2=O)c(C)n1-c1cccc(O)c1 do in these assays?
TROY signal inh: 9.8; TWEAK Fn14 block: 92.5*; MITF TRPM1 inh: 23.5; EBV LMP1 NFkB: 12.7; LGR2 antag: -63.1; MITF act: -22.9

Results for Cc1cc(NC(=O)c2ccoc2C)ccc1Br ?
TROY signal inh: -43.4; TWEAK Fn14 block: -17.5; MITF TRPM1 inh: -82.5; EBV LMP1 NFkB: -13.4; LGR2 antag: -122.3; MITF act: 86.1*

Results for Cc1cc(NCCN2CCOCC2)n2ncc(-c3ccccc3)c2n1 ?
TROY signal inh: 11.2; TWEAK Fn14 block: 26.6; MITF TRPM1 inh: -29.6; EBV LMP1 NFkB: -20.0; MITF act: 32.6

Results for C[C@@H]1CN([C@@H](C)CO)C(=O)Cc2cc(NS(=O)(=O)c3cn(C)cn3)ccc2O[C@H]1CN(C)Cc1ccc(Cl)c(Cl)c1 ?
LGR2 antag: 13.8

What do the screens show for `C[C@@H]1CN([C@@H](C)CO)C(=O)c2cccc(NC(=O)c3ccc(-c4nccs4)cc3)c2O[C@H]1CN(C)Cc1ccc2c(c1)OCO2`?
LGR2 antag: 18.4

Results for NC(=O)c1ccc(NC(=O)c2ccc3c(c2)OCO3)cc1 ?
TROY signal inh: -46.3; TWEAK Fn14 block: 15.5; MITF TRPM1 inh: -76.9; EBV LMP1 NFkB: -21.8; LGR2 antag: -31.3; MITF act: 88.3*

How did Cc1ccc(S(=O)(=O)N(C)C[C@H]2Oc3ccc(NC(=O)CCCN(C)C)cc3CC(=O)N([C@@H](C)CO)C[C@@H]2C)cc1 do in these assays?
LGR2 antag: 1.7

What do the screens show for `CCCc1ccc(S(=O)(=O)N2CCN(C(C)C(=O)NC3CCCC3)CC2)cc1` (centres undefined)?
TROY signal inh: 14.5; TWEAK Fn14 block: 3.1; MITF TRPM1 inh: -2.9; EBV LMP1 NFkB: -3.8; LGR2 antag: 10.1; MITF act: -0.6

How did CCOC(=O)C1CCN(S(=O)(=O)c2c(Cl)ccc3nonc23)CC1 do in these assays?
TROY signal inh: 68.2*; TWEAK Fn14 block: 74.9*; MITF TRPM1 inh: 93.5*; EBV LMP1 NFkB: 22.7; LGR2 antag: 3.9; MITF act: -92.7

Results for CCCCn1c(NC(=O)c2ccccc2Cl)c(C#N)c2nc3ccccc3nc21 ?
TROY signal inh: 75.7*; TWEAK Fn14 block: -32.2; MITF TRPM1 inh: 2.5; EBV LMP1 NFkB: 11.2; MITF act: -6.6

How did O=C1/C(=C/c2ccccn2)COc2ccccc21 do in these assays?
TROY signal inh: -0.7; TWEAK Fn14 block: 9.3; MITF TRPM1 inh: -4.6; EBV LMP1 NFkB: 13.8; LGR2 antag: 7.5; MITF act: 2.1

Results for CCOc1ccccc1NC(=O)c1nc(S(=O)(=O)Cc2cccc(C)c2)ncc1Cl ?
TROY signal inh: 70.5*; TWEAK Fn14 block: 78.5*; MITF TRPM1 inh: 93.4*; EBV LMP1 NFkB: 66.3*; LGR2 antag: 4.0; MITF act: -93.2

Results for N#C[C@H]1[C@@H](c2ccc(C#Cc3cccc(F)c3)cc2)[C@@H](CO)N1C(=O)C1CCC1 ?
LGR2 antag: 2.8

How did O=C(CCCN1C(=O)/C(=C/c2ccccc2Cl)SC1=S)NNC(=O)c1ccc(Cl)cc1Cl do in these assays?
TROY signal inh: 37.4; TWEAK Fn14 block: 16.9; MITF TRPM1 inh: 48.4; EBV LMP1 NFkB: 38.3; LGR2 antag: 16.4; MITF act: -46.3

Results for CC1(C)CC(=O)C(C2C3=C(CC(C)(C)CC3=O)Oc3c(Br)cc(Br)cc32)=C(O)C1 (centres undefined) ?
TROY signal inh: 45.8; TWEAK Fn14 block: 61.7*; MITF TRPM1 inh: 1.3; EBV LMP1 NFkB: 3.7; LGR2 antag: 18.3

Results for CC(=O)c1ccc(Nc2cc(C)nc3c(C)cc(C)cc23)cc1 ?
TROY signal inh: -7.5; TWEAK Fn14 block: -3.2; MITF TRPM1 inh: 53.9; EBV LMP1 NFkB: -20.3; LGR2 antag: 99.1*; MITF act: -52.3

Results for O=C(Nc1ccccn1)c1csc2c1CCCC2 ?
TROY signal inh: -51.5; TWEAK Fn14 block: -21.9; MITF TRPM1 inh: -42.1; EBV LMP1 NFkB: -43.8; LGR2 antag: -86.1; MITF act: 37.6

How did Cc1ccn2cc(-c3ccc(O)c(O)c3)nc2c1 do in these assays?
TROY signal inh: -16.2; TWEAK Fn14 block: 79.7*; MITF TRPM1 inh: 7.7; EBV LMP1 NFkB: 12.7; LGR2 antag: 49.1; MITF act: 0.4

What do the screens show for `COc1cccc(-c2csc(NC(C)=O)n2)c1`?
TROY signal inh: -65.4; TWEAK Fn14 block: -15.6; MITF TRPM1 inh: -82.8; EBV LMP1 NFkB: -2.6; MITF act: 83.0*

How did O=C(CSc1nc2ccc(Cl)cc2[nH]1)NC1CCCc2ccccc21 (centres undefined) do in these assays?
TROY signal inh: 51.6*; TWEAK Fn14 block: 63.5*; MITF TRPM1 inh: 14.1; EBV LMP1 NFkB: -4.3; LGR2 antag: -17.6; MITF act: -13.3

Screens: PubChem, several laboratories
